Screening results: PubChem BioAssay, several laboratories
V-ATPase pH: alters yeast V-ATPase proton transport. S. cerevisiae, pHLuorin cytosolic pH fluorescence. response, % at 10 µM. 350,000 tested, 0.37% active; in the data active = response mostly above about 7.3%, no sharp cut-off; inactive = mostly below about 5.4%; note: actives read high
NLRP3 yeast inh: blocks the NALP3 inflammasome reconstituted in yeast | Yeast reconstituted NLRP3/ASC/caspase-1, beta-gal luminescence, 24 h | inhibition, % at 10 µM | 330,000 tested, 0.39% active;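 active = inhibition of 50% or more; inactive = inhibition below 50%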;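 note: plate controls were induced DMSO wells for no effect and uninduced yeast grown without galactose for full effect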
PERK inh: human PERK inhibition, primary cell-based screen; 220,000 tested, 0.17% active; Q9NZJ5; CHO PERK-DD fusion, SEAP luminescence translation reporter; inhibition, % at 5.6 µM;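 active = inhibition above the mean inhibition of all tested compounds plus 3 SD, set separately per screening campaign, cut at about 2.9% in these data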;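 note: PERK kinase domain activated by AP20187 dimerizer at 100 nM; 0% = DMSO with dimerizer and 100% = rapamycin at 8.4 µM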
Yeast superoxide: yeast age-related superoxide inhibition as caloric restriction mimetic; S. cerevisiae aged cells, superoxide DHE fluorescence; hits give low values; superoxide response (% of plate mean), % at 10 µM; 330,000 tested, 0.18% active;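 active = superoxide response under a set limit, about three screen SD below normal, cut at about 65% in these data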;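 note: yeast aged for seven days with compound at 30 °C before DHE staining; 100% = average MFI of all compound-treated wells on the plate with controls excluded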
NALP1 yeast inh: NALP1 inhibition | 280,000 tested, 0.61% active | AID 2071 | S. cerevisiae NALP1/ASC/caspase-1 growth, X-gal OD620, 72 h | inhibition, % at 10 µM; in the data active = inhibition mostly above about 24%, no sharp cut-off; inactive = mostly below about 32%
Rce1 inh: blocks yeast Ras-converting enzyme | Q03530 | yeast membranes, quenched prenylated peptide cleavage fluorescence | calls only | 290,000 tested, 0.27% active | AID 2563;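 active = fall in fluorescence gain of 50% or more versus controls, with final raw signal at or below 3038400; inconclusive = same 50% fall but final raw signal above 3038400; inactive = fall in fluorescence gain under 50%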;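 note: plate controls were neutral control wells for no effect and wells lacking membranes for full effect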
* marks the source's active call; other numbers are inactive results; i = inactive; ? = inconclusive; nt = no result shown; + = active, no number; ! = not confirmed by another sample. An excerpt weighted towards active compounds, which were near 1.6% of everything screened.

SMILES	V-ATPase pH	NLRP3 yeast inh	PERK inh	Yeast superoxide	NALP1 yeast inh	Rce1 inh
C[C@@H]1CN([C@@H](C)CO)C(=O)CCCn2cc(nn2)CO[C@H]1CN(C)C(=O)Oc1cccc2ccccc12	0	nt	nt	nt	nt	nt
N#CC1=C(N)Oc2c(c(=O)oc3ccccc23)C1c1ccncc1 (stereo not given)	-4	1	0	108	-14	nt
CC[C@@]1(O)C(=O)OCc2c1cc1n(c2=O)Cc2cc3ccccc3nc2-1	nt	nt	6.0*	97	nt	i
C=CCn1c(O)c(C(C)=Nc2ccc(N(CC)CC)cc2)c(=O)[nH]c1=O	-1	-3	0	99	16	i
CCC1C(C#N)=C(N)Oc2c1c(=O)oc1ccccc21 (stereo not given)	-2	22	nt	103	-13	i
CC1CC(OC(=O)c2ccccc2)(c2ccccc2)C(C)CN1C (stereo not given)	0	14	-1	97	33*	i
COc1cc2c(c(OC)c1OC)-c1ccc(SC)c(=O)cc1C(NC(C)=O)CC2 (stereo not given)	5	nt	nt	nt	nt	nt
CCOC(=O)NC1CCc2cc(OC)c(OC)c(OC)c2-c2ccc(OC)c(=O)cc21 (stereo not given)	1	nt	nt	nt	nt	nt
C[C@@H]1CN([C@H](C)CO)C(=O)CCCn2nncc2CO[C@@H]1CN(C)C(=O)Oc1ccc2ccccc2c1	-3	nt	nt	nt	nt	nt
CC(=O)OCC[N+](C)(C)C	1	18	1	103	20	+!
CC[C@@]1(O)C(=O)OCc2c1cc1n(c2=O)Cc2cc3c(NC(=O)CN)cccc3nc2-1	1	24	1	89	23	i
Cc1cc(C)c(S(=O)(=O)N2Cc3ccccc3-n3nncc3C2)c(C)c1	2	nt	nt	nt	nt	nt
COC(=O)C1=C(N)Oc2c(c(=O)oc3ccccc23)C1c1cccnc1 (stereo not given)	27*	3	1	94	-2	i
CC(C)n1c(O)c(C2c3cc(Cl)ccc3Oc3[nH]c(=O)n(C(C)C)c(=O)c32)c(=O)[nH]c1=O (stereo not given)	18*	nt	2	nt	-5	i
O=C1NC(=S)N(c2ccccc2)C(=O)/C1=C/c1ccco1	7.6*	22	nt	107	17	i
O=C(NCC1=C(c2cccc3ccccc23)C[C@@H]2CC[C@H]1N2Cc1ccco1)c1cccs1	-1	nt	nt	nt	nt	nt
c1ccc2c(c1)CSc1ccccc1C2C1=NCCN1 (stereo not given)	3	4	0	98	7	i
C[n+]1ccc(-c2ccccc2)c2ccccc21	-2	1	nt	102	nt	+
O=S(=O)(c1cccc2ccccc12)N1Cc2ccccc2-n2nncc2C1	-3	nt	nt	nt	nt	nt
CCOc1ccc(C2C(C#N)=C(N)Oc3c2c(=O)oc2ccccc32)cc1 (stereo not given)	7	4	2	113	19	+
COc1ccc(NC(=S)N2Cc3ccccc3-n3nncc3C2)c(OC)c1	0	nt	nt	nt	nt	nt
COc1cc(C=NNC(=S)Nc2ccc(S(=O)(=O)N3CCCCC3)cc2)cc(OC)c1OC	3	nt	nt	nt	nt	nt
Brc1ccc2c(c1)C(OC1CN3CCC1CC3)c1ccccc1CS2 (stereo not given)	1	7	-1	100	57*	i
CC(C)OCCCNC(=O)c1c(N)n(CC2CCCO2)c2nc3ccccc3nc12 (stereo not given)	nt	-5	-1	91	15	+
CCOc1cccc(N2C(=O)/C(=C/c3ccco3)C(=O)NC2=S)c1	1	22	nt	101	-11	i
SMILES	V-ATPase pH	NLRP3 yeast inh	PERK inh	Yeast superoxide	NALP1 yeast inh	Rce1 inh
C[N+](C)(C)CCOC(=O)CBr	-6	-18	nt	103	nt	nt
C=CCn1c(O)c(C(CC)=Nc2ccc(N(CC)CC)cc2)c(=O)[nH]c1=O	2	29	1	99	5	+
COC(=O)C1=C(c2ccc(OCc3ccccc3)c(F)c2)C[C@@H]2CC[C@H]1N2C	-1	nt	nt	nt	nt	nt
CCC1(OC(=O)CN)C(=O)OCc2c1cc1n(c2=O)Cc2cc3ccccc3nc2-1 (stereo not given)	-1	nt	4.9*	100	6	?
CCn1nc(-c2cccs2)nc2c(=O)n(C)c(=O)nc1-2	4	nt	nt	nt	33*	nt
S=C1CN=C(c2ccccc2)c2cc(Cl)ccc2N1	25*	25	0	93	-45	i
COc1ccc(CN2C(=O)C(CC(=O)NCc3ccco3)CC(C(=O)N(C)C)=C2C)cc1 (stereo not given)	0	nt	nt	nt	nt	nt
